Data on 25 compounds can be found in PubChem BioAssay (NCATS).

The target in experiment [1] is Glutathione peroxidase 1 (Homo sapiens) (UniProt P07203). Put plainly: Primary qHTS Assay for Inhibitors of Recombinant Selenoprotein Glutathione Peroxidase 1 (GPX1) (AID 1845191). Also: nearly all actives have a fitted effect of over 65% in size. In short, it runs like this: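 GPX1 10 nM, GR 100 nM, GSH 1 mM, NADPH 0.5 mM, CHP 0.5 mM (final). 30-min cpd preincubation, RT. Ex340/Em450 read t=0, t=15 min.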
Sequence of Glutathione peroxidase 1 (Homo sapiens) (P07203 whole entry, looked up): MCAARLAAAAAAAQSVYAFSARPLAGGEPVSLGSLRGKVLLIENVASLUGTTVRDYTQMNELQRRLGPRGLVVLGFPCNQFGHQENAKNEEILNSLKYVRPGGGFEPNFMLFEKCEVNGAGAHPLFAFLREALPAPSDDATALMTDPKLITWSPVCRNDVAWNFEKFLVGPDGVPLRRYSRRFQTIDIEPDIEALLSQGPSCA
Background: qHTS replaces the single test concentration by a dilution series.

Experiment [2] deals with Phospholipid hydroperoxide glutathione peroxidase GPX4 (Homo sapiens) (UniProt P36969). In words: Primary qHTS Assay for Inhibitors of Recombinant Selenoprotein Glutathione Peroxidase 4 (GPX4) (AID 1845192). Also: nearly all actives have a fitted effect of over 65% in size. As to activity change, negative = inhibition: series mostly up to about 50 µM; % is scaled to controls: 0 for no effect and ±100 for the full control effect. The method, boiled down: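 qHTS, GR-coupled: GPX4 200 nM + cpd 30 min RT → GSH 1 mM, NADPH 0.5 mM, GR 100 nM → CHP 0.5 mM start; fluor 340/450 at t0 and t15 min; no-enzyme wells as control.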
Sequence of Phospholipid hydroperoxide glutathione peroxidase GPX4 (Homo sapiens) (P36969 whole entry, looked up): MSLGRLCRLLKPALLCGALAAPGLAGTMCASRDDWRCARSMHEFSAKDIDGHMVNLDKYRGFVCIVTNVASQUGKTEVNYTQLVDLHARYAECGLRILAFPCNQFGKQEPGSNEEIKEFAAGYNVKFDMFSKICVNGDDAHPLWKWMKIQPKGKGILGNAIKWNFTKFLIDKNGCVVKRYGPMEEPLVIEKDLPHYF

Experiment [3] in a line: Primary fluorescence-based thiol-reactive (MSTI) qHTS assay for identification of artifact compounds. (AID 1845221). Also: nearly all actives have a fitted effect of over 65% in size. Also: potency is read from the fitted curve at half-maximal effect.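 As to activity change, negative = thiol reactive: series mostly up to about 54 µM; thiol-reactive compounds lower the probe fluorescence signal.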 In short, it runs like this:
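Thiol-reactive compounds detected by quenching of 4 uM MSTI fluorescence (525/598 nm) after 1 h room-temperature dark incubation in PBS pH 7.4, 2% DMSO. qHTS titration; percent inhibition Hill-fitted against Acetyl-MSTI/MSTI controls.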

In experiment [4] the target is Luciferin 4-monooxygenase (Photinus pyralis) (UniProt P08659). Put plainly: Primary firefly luciferase (FLuc) qHTS assay for identification of artifact compounds. (AID 1845220). Also: nearly all actives have a fitted effect of over 60% in size.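 As to activity change, negative = inhibition: series mostly up to about 54 µM; plate controls were DMSO vehicle for no effect and no enzyme for full effect.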 The method, boiled down:
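Reaction readout was CCD-imaged luminescence, taken 5 min after adding 10 nM purified firefly enzyme to compound-treated wells holding 10 uM luciferin and ATP in pH 7.6 buffer.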

The structures appear in SMILES notation. Inconclusive results are not listed. Activity calls are given as the source filed them. Calls follow the shape of the dose curve; as a rule, active = well fitted curve in the direction sought with a large enough effect; inconclusive = small, poorly fitted or top-dose-only effect, or another doubt; inactive = no such curve, though single readings can be large; an effect the other way counts as inactive or inconclusive.

As for `CCCC(=O)Nc1cccc(NC(=O)c2ccccc2Br)c1`, the Potency result in experiment [1], in experiment [2] and in experiment [3] was “inactive” each time.

As to `O=C(O)CC/C=C\C[C@H]1CO[C@@H](c2ccccc2Cl)O[C@H]1c1ccccc1O`, the Potency entry in experiment [1], in experiment [2] and in experiment [3] was “inactive” throughout.

In the case of `CC(=O)OC(C)(C)/C=C/C(=O)[C@](C)(O)C1[C@H](O)C[C@@]2(C)[C@@H]3CC=C4[C@@H](C[C@H](O[C@@H]5O[C@H](CO)[C@@H](O)[C@H](O)[C@H]5O)C(=O)C4(C)C)[C@]3(C)C(=O)C[C@]12C` (stereo partly specified), the Potency result in experiment [1], in experiment [2] and in experiment [3] was “inactive” in each case.

For the compound `O=C(OCC(O)CO[C@@H]1O[C@H](C(=O)O)[C@@H](O)[C@H](O)[C@H]1O)c1ccccc1` (stereo partly specified), the Potency entry in experiment [1] and in experiment [2] was “inactive” each time. Further, the Potency in experiment [3] was 6.56 µM (active).

In the case of `CC(C)=CCC[C@](C)(O[C@@H]1O[C@H](CO)[C@@H](O)[C@H](O)[C@H]1O)[C@H]1CC[C@]2(C)[C@@H]1[C@H](O)CC1[C@@]3(C)CC[C@H](O)C(C)(C)C3[C@@H](O[C@@H]3O[C@H](CO)[C@@H](O)[C@H](O)[C@H]3O[C@@H]3O[C@@H](C)[C@H](O)[C@@H](O)[C@H]3O)C[C@]12C` (stereo partly specified), the Potency entry in experiment [1] and in experiment [2] was “inactive” in each case. Moreover, in experiment [3], the activity change, negative = thiol reactive was 209% [at 11.5 µM] (inactive).

`CC1(C)C(=O)CCC2(C)C1C(O)C=C1COC(=O)C12O` (stereo unspecified): the Potency result in experiment [1] and in experiment [4] was “inactive” throughout.

Consider `CC(=O)[C@@H]1C[C@H](C(C)(C)O[C@@H]2O[C@H](CO)[C@@H](O)[C@H](O)[C@H]2O)CC[C@@]2(CO)OC(=O)C[C@@H]12`, for which the Potency entry in experiment [1], in experiment [2] and in experiment [3] was “inactive” each time.

As to `CCOc1ccc(-c2cc(NC(=O)c3c(F)cccc3F)c(C(=O)O)s2)cc1`, the Potency result in experiment [1], in experiment [2] and in experiment [3] was “inactive” in each case.

As for `CC(=O)NC1C(OC2CCC3(C)C(CCC4(C)C3CC=C3C5CC(C)(C)CCC5(C(=O)O)C(O)CC34C)C2(C)C)OC(CO)C(O)C1O` (stereo unspecified), the Potency entry in experiment [1], in experiment [2] and in experiment [3] was “inactive” in each case.

`CC1(C)CC[C@]2(C(=O)O[C@@H]3O[C@H](CO)[C@@H](O)[C@H](O)[C@H]3O)CC[C@]3(C)C(=CCC4[C@@]5(C)CC[C@H](O[C@@H]6O[C@H](C(=O)O)[C@@H](O)[C@H](O)[C@H]6OC6OC(CO)C(O)C(O)C6O)C(C)(C)C5CC[C@]43C)[C@@H]2C1` (stereo partly specified): the Potency result in experiment [1] is “inactive”. Further, the activity change, negative = inhibition in experiment [4] was 1.1% [at 11.6 µM] (inactive). The activity change, negative = thiol reactive in experiment [3] was 43.7% [at 11.5 µM] (inactive).

Turning to `CO[C@H]1c2cc(C(C)C)c(O)c(O)c2[C@@]23CCCC(C)(C)C2[C@@H]1OC3=O` (stereo partly specified), the Potency result in experiment [1] and in experiment [4] was “inactive” throughout. In addition, the Potency in experiment [3] was 1.47 µM (active).

On to `C#CCCCn1cc(-c2cccc3c2N[C@@H](C)CC(=O)N3)cn1`, for which the Potency result in experiment [1], in experiment [4] and in experiment [3] was “inactive” each time.

As for `O=C(O)c1ccc(NC(=O)[C@H](CC2CCCC2)n2cnc(C(F)(F)F)c2)nc1`, the Potency entry in experiment [1], in experiment [4] and in experiment [3] was “inactive” each time.

On to `CN[C@H](CNC(=O)N1CCC[C@@H]([C@@H](OCCNC(=O)OC)c2cccc(Cl)c2)C1)C[C@H]1CCCOC1`, for which the Potency entry in experiment [1], in experiment [4] and in experiment [3] was “inactive” throughout.

For `CCCC/C=C\CCCCCc1cc(=O)c2ccccc2n1C`, the Potency result in experiment [1], in experiment [4] and in experiment [3] was “inactive” each time.

As for `COc1ccc2[nH]c(S(=O)Cc3ncc(C)c(OC)c3C)nc2c1` (stereo unspecified), the Potency entry in experiment [1] and in experiment [4] was “inactive” in each case. Moreover, in experiment [3], the Potency was 11.9 µM (active).

With `COC(=O)/C=C/c1ccc(O[C@@H]2O[C@H](CO)[C@@H](O)[C@H](O)[C@H]2O)cc1`, the Potency result in experiment [1], in experiment [4] and in experiment [3] was “inactive” throughout.

Turning to `C/C(=C\CCC1(C)C2CC3C(C2)C31C)C(=O)O` (stereo unspecified), the Potency result in experiment [1] and in experiment [4] was “inactive” in each case.

As to `COc1ccc2c(c1)C=C1Cn3c-2c(C2CCCCC2)c2ccc(cc23)C(=O)NS(=O)(=O)N(C)CCOCCN(C)C1=O`, the Potency result in experiment [1], in experiment [4] and in experiment [3] was “inactive” each time.

Regarding `CCC(C)/C=C(C)/C=C/C1=CC2=C(Cl)C(=O)C(C)(OC(C)=O)C(=O)C2=CN1C(CCCN=C(N)N)C(=O)O` (stereo unspecified), the Potency result in experiment [1] and in experiment [4] was “inactive” in each case. For the same compound, the Potency in experiment [3] was 1.03 µM (active).

On to `COc1cc(C(CO)C(OC2OC(CO)C(O)C(O)C2O)c2ccc(O)c(OC)c2)ccc1O` (stereo unspecified), for which the Potency entry in experiment [1] and in experiment [4] was “inactive” in each case.

`CC(C)C1CCC(CO)=CC1/C=C(\CO)C(=O)OCC1(O)CCC(C(C)C)C2C=C(C(=O)O)COC(=O)C21` (stereo unspecified): the Potency entry in experiment [1], in experiment [4] and in experiment [3] was “inactive” throughout.

As to `N#Cc1ccc(C2CCCc3cncn32)cc1` (stereo unspecified), the Potency result in experiment [1], in experiment [4] and in experiment [3] was “inactive” throughout.

As for `OC[C@H]1O[C@@H](OCc2ccccc2)[C@H](O[C@@H]2OC[C@@H](O)[C@H](O)[C@H]2O)[C@@H](O)[C@@H]1O`, the Potency entry in experiment [1] and in experiment [4] was “inactive” in each case.

For `CC1=CC[C@@]2(C)CC[C@@](O)(C(C)C)[C@@H]2[C@@H](O)C1`, the Potency result in experiment [1], in experiment [4] and in experiment [3] was “inactive” in each case.
